In the supplement of paper PMC11001985:
Values without a mark were called inactive.

What follows are targets tested with C#CCNC(=O)CCSSCCC(=O)NCCc1ccc(C=O)c(C=O)c1 (assay: lysine labeling ratio R10:1 (500 µM / 50 µM probe), SILAC-ABPP in living cells; higher = lower intrinsic lysine reactivity toward the probe, active = 2 or less). Details: HeLa; probe concentrations 500 vs 50 µM.
Method in brief: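 With forward and reverse label swaps, light and heavy SILAC HeLa cells, alive and in PBS at room temperature, were exposed to either 500 µM or 50 µM of an alkyne-tagged lysine probe bearing a disulfide link. After mixing, lysates were clicked to biotin-azide, cut with trypsin, pulled down on neutravidin, freed with DTT, alkylated and analysed on a TIMS-TOF Pro by LC-MS/MS. The per-lysine value R is the median over forward and reverse replicates of the filtered median high-probe/low-probe MS1 peptide ratio. It is capped at 20.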

Chain of UniProt O60245 (O60245 whole entry): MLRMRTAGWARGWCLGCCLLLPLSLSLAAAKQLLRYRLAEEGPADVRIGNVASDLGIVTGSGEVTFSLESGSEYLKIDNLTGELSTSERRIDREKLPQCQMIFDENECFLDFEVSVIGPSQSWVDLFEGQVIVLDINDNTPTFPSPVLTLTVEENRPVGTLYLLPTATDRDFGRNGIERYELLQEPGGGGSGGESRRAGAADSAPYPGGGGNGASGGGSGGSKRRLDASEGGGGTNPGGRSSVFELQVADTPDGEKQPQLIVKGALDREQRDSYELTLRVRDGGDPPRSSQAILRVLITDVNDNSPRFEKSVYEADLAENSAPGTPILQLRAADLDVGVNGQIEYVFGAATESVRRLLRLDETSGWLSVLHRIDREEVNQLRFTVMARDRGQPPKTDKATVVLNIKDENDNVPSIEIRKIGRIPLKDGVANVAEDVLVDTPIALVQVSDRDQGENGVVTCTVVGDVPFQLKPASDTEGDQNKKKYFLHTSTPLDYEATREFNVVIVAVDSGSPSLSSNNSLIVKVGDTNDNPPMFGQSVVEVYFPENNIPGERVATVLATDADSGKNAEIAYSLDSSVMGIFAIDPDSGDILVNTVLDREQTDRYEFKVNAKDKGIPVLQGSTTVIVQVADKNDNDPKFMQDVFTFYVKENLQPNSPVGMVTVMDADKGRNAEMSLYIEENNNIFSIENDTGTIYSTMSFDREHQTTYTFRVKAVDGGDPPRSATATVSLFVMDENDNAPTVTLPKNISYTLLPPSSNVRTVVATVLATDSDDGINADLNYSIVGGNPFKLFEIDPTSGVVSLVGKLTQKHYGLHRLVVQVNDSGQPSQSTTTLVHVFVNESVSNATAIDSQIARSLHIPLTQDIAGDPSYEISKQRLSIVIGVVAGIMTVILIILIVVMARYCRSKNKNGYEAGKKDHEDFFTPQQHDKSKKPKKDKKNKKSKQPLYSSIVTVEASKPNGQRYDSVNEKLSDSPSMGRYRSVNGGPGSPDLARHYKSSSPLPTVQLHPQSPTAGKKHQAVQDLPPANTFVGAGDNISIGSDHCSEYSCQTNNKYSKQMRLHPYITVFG
Chain of UniProt P08670 (P08670 whole entry): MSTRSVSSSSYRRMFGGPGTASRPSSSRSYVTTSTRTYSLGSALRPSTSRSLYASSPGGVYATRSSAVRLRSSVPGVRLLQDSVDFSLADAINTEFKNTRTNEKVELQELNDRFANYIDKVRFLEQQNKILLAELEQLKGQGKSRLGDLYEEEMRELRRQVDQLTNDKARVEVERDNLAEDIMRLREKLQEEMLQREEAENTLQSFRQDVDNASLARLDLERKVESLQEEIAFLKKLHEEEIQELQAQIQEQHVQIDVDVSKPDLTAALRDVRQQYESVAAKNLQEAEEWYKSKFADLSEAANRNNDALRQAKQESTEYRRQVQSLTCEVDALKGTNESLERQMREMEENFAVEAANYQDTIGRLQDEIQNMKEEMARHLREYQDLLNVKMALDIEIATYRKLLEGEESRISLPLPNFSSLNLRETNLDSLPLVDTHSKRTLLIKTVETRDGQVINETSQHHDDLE
Chain of UniProt P08069 (P08069 whole entry, looked up): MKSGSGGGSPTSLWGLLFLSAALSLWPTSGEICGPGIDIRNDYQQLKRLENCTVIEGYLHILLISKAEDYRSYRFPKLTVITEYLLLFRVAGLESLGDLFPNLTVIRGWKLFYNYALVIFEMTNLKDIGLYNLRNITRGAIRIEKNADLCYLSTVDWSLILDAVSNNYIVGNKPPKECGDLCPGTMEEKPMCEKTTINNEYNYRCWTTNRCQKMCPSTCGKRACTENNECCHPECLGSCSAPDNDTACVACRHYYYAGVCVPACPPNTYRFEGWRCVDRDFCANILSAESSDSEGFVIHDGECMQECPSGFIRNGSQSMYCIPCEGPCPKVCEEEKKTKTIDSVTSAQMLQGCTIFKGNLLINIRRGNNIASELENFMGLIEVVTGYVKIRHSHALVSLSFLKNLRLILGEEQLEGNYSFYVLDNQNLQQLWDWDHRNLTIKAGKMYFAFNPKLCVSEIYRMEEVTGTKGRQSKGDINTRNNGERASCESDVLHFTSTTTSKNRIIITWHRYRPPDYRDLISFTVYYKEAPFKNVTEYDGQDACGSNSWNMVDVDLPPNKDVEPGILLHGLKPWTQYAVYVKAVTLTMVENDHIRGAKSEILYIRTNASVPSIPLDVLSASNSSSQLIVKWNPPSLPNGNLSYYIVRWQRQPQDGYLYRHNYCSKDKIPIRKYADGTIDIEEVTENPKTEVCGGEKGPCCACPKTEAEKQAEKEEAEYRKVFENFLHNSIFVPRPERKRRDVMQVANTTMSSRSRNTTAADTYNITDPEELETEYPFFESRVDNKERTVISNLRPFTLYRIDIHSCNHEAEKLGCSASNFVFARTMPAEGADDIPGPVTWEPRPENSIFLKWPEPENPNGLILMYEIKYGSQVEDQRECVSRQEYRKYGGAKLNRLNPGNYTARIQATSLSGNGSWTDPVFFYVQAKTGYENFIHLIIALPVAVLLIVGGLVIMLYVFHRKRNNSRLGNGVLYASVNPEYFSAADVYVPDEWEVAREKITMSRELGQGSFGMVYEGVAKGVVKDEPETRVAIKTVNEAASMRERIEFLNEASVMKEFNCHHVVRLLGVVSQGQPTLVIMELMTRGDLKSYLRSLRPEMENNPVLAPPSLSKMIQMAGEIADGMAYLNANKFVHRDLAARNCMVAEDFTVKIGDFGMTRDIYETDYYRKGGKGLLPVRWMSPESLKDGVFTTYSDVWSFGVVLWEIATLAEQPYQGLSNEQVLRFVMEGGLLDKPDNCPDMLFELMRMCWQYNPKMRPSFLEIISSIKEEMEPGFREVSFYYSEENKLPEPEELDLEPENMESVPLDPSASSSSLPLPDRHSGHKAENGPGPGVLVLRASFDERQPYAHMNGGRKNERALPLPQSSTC
Chain of UniProt P43007 (P43007 whole entry): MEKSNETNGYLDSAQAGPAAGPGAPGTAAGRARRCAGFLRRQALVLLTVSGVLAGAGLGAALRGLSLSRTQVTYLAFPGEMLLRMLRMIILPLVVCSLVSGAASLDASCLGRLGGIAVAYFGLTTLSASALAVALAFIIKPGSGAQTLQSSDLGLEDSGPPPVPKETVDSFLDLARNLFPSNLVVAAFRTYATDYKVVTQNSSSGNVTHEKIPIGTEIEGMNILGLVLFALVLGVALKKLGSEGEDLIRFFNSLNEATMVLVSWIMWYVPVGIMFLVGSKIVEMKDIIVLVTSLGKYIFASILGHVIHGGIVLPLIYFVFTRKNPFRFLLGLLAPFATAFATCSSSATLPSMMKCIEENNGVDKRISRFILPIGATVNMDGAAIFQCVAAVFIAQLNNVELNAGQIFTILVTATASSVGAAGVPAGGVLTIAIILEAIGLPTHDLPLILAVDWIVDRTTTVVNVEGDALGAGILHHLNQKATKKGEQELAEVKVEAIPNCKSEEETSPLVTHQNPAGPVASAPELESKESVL
Chain of UniProt P15144 (P15144 whole entry): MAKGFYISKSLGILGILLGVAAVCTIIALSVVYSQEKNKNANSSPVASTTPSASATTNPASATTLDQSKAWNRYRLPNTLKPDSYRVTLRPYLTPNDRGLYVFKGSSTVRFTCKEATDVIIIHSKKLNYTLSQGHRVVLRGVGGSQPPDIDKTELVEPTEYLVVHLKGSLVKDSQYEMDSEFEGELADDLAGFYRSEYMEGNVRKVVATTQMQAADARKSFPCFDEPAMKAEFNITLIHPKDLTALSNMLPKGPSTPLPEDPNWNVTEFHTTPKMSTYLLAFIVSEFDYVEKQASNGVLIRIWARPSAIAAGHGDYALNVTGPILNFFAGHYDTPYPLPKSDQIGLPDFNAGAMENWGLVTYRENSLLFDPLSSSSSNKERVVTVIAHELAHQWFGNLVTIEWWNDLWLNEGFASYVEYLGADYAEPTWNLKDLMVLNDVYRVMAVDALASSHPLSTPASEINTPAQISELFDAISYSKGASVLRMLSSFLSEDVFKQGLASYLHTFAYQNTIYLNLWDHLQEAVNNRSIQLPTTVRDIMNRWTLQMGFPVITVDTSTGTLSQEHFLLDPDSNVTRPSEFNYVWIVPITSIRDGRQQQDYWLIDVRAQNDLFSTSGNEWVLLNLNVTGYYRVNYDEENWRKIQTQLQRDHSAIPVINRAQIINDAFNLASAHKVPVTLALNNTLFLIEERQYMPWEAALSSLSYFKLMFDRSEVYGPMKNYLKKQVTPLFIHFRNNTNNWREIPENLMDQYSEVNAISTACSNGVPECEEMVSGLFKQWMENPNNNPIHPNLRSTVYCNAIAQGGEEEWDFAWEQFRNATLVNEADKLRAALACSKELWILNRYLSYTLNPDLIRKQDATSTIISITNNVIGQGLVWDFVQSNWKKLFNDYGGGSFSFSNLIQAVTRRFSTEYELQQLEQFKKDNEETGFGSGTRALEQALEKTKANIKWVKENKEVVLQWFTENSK
Chain of UniProt P29401 (P29401 whole entry): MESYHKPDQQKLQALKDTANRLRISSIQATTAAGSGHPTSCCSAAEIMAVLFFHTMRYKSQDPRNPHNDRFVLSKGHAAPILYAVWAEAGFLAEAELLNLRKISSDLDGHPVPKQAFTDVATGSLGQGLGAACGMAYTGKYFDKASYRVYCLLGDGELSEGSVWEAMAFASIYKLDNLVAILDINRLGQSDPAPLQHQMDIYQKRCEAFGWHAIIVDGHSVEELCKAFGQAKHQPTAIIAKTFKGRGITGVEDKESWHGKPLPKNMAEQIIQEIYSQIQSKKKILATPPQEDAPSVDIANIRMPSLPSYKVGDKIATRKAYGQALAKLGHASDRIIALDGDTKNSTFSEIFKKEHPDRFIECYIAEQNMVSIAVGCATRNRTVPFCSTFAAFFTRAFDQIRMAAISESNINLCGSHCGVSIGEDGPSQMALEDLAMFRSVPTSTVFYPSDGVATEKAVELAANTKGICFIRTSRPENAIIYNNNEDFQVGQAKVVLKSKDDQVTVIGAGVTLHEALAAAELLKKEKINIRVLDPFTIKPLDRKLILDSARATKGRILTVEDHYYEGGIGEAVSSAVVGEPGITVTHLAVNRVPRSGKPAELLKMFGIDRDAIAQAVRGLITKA

Row | Target | lysine labeling ratio R10:1
1 | UniProt O60245 (lysine site: K713) | 2.99
2 | CLU (lysine site: K322) (UniProt P10909) | 1.38 (active)
3 | EDIL3 (lysine site: K106) (UniProt O43854) | 2.57
4 | TKT (lysine site: K352) (UniProt P29401) | 6
5 | PSEN1 (lysine site: K109) (UniProt P49768) | 2.61
6 | DNAJA1 (lysine site: K136) (UniProt P31689) | 1.69 (active)
7 | SLC1A4 (lysine site: K239) (UniProt P43007) | 1.94 (active)
8 | MYH9 (lysine site: K1387) (UniProt P35579) | 1.88 (active)
9 | SURF4 (lysine site: K22) (UniProt O15260) | 3.81
10 | UniProt P48047 (lysine site: K84) | 4.75
11 | LMO7 (lysine site: K305) (UniProt Q8WWI1) | 3.84
12 | UniProt Q86UP0 (lysine site: K324) | 1.82 (active)
13 | IGF1R (lysine site: K713) (UniProt P08069) | 2.62
14 | VIM (lysine site: K445) (UniProt P08670) | 10.9
15 | ANPEP (lysine site: K379) (UniProt P15144) | 0.5 (active)
16 | G6PD (lysine site: K432) (UniProt P11413) | 1.85 (active)
17 | CS (lysine site: K76) (UniProt O75390) | 5.03
18 | ANXA1 (lysine site: K287) (UniProt P04083) | 2.78
19 | VIM (lysine site: K373) (UniProt P08670) | 7.19
20 | UniProt O60245 (lysine site: K310) | 2.88

Row | Target | lysine labeling ratio R10:1
21 | ITGAV (lysine site: K360) (UniProt P06756) | 1.23 (active)
22 | HSPG2 (lysine site: K1414) (UniProt P98160) | 1.42 (active)
23 | PLPP3 (lysine site: K187) (UniProt O14495) | 2.06
24 | RCC2 (lysine site: K124) (UniProt Q9P258) | 1.8 (active)
25 | RPS3A (lysine site: K249) (UniProt P61247) | 1.8 (active)
26 | UniProt O60245 (lysine site: K484) | 1.3 (active)
27 | PSMB1 (lysine site: K204) (UniProt P20618) | 2.46
28 | UniProt O95980 (lysine site: K747) | 1.22 (active)
29 | OSBPL5 (lysine site: K446) (UniProt Q9H0X9) | 1.7 (active)
30 | UniProt Q15149 (lysine site: K3685) | 6.03
31 | ITGB1 (lysine site: K202) (UniProt P05556) | 4.2
32 | UniProt P54851 (lysine site: K126) | 3.69
33 | CCT4 (lysine site: K29) (UniProt P50991) | 1.71 (active)
34 | EPRS (lysine site: K328) (UniProt P07814) | 1.73 (active)
35 | IGF1R (lysine site: K892) (UniProt P08069) | 3.9
36 | MET (lysine site: K600) (UniProt P08581) | 1.67 (active)
37 | IL17RA (lysine site: K274) (UniProt Q96F46) | 0.998 (active)
38 | PPIA (lysine site: K31) (UniProt P62937) | 3.16
39 | EEF2 (lysine site: K598) (UniProt P13639) | 1.36 (active)
40 | UniProt Q12891 (lysine site: K148) | 1.46 (active)
